Data on 7 compounds can be found in PubChem BioAssay (NCATS).

Molecules are shown by their SMILES. A number with no mark means an inactive call. Inconclusive results are not listed. Activity calls are given as the source filed them. Unless noted, the call rests on the fitted dose curve; in most records, active means well fitted curve in the direction sought with a large enough effect; inconclusive means small, poorly fitted or top-dose-only effect, or another doubt; inactive means no such curve, though single readings can be large; an effect the other way counts as inactive or inconclusive. Where only a bound is given, the exact number is not on record here.

A short description of assay [1]: AP1 Signaling Pathway (AID 357; active means well fitted curve in either direction with a large enough effect, not every such curve was filed as active; further: on the % scale 0 is the no-effect control and ±100 the full control effect). As to conditions: ME-180 AP-1-bla reporter, EGF-induced, beta-lactamase ratio, 5 h; at 7.69 µM (top of the series) unless noted. Summed up: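 Cells are seeded overnight, exposed to compound titrations and an EC50 level of EGF for 5 hours at 37 °C, then loaded with CCF4 dye for 2.5 hours. Beta-lactamase activity under the AP-1 element is read as a blue/green ratio.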

Assay [2] has as its target Cytochrome P450 1A2 (Homo sapiens) (UniProt P05177). Briefly: p450-cyp1a2 (AID 410; calls by dose curve; further: potency means the concentration at half of the fitted maximal effect). As to conditions: recombinant CYP1A2, luciferin-ME demethylation, luminescence; series mostly up to 57 µM. In short, it runs like this: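 Read-out is luminescence from luciferin produced by CYP1A2 demethylation of Luciferin-ME (100uM, at Km). Detection reagent stopped the 60 min NADPH-dependent reaction; signals were normalized to 57 uM furafylline.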

Assay [3] can be described thus: NFAT Signaling Pathway (AID 444; active means well fitted curve in either direction with a large enough effect, not every such curve was filed as active;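 further: carbachol stimulus at about its EC50 of 1 µM final; on the % scale 0 is the no-effect control and ±100 the full control effect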). The settings on record: Jurkat NFAT-bla M1, carbachol, beta-lactamase ratio, 5 h; at 7.69 µM (top of the series) unless noted. In short, it runs like this: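 Jurkat cells with NFAT-driven β-lactamase reporter and co-expressed M1 receptor, stimulated with carbachol (final 1 uM, ~EC50), compound titration, 5 h at 37 °C. CCF4 loaded 1 h at RT; 460/530 nm ratio gave %activity and AC50.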

Assay [4] is described as follows: Stat Signaling Pathway (AID 446; active means well fitted curve in either direction with a large enough effect, not every such curve was filed as active;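 further: ME-180 cervical cancer cells given 40 pM IL-6 alongside compound; SIE-controlled beta-lactamase reporter measured as 460/530 nm FRET emission ratio; on the % scale 0 is the no-effect control and ±100 the full control effect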). As to conditions: ME-180 SIE beta-lactamase reporter, IL-6 stimulated, 5 h; at 7.69 µM (top of the series) unless noted. Summed up:
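Emission at 460 and 530 nm (excitation 405 nm) reports SIE-controlled beta-lactamase in ME-180 cells. Cells received compound with 40 pM IL-6 for 5 hrs at 37 C; data scaled between 300 pM IL-6 and 125 nM JAK-inhibitor controls.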

The target in assay [5] is Glucocorticoid receptor (Homo sapiens) (UniProt P04150). Briefly: GR-GFP Redistribution (AID 450;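 active means compounds whose dose series gives a full or clear partial fitted curve of increased nuclear translocation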; further: potency means the concentration at half of the fitted maximal effect). As to conditions: U2OS GR-GFP nuclear translocation, laser cytometry, 2 h.
For assay [6] the target is unchanged. Briefly: GR-EFC Redistribution (AID 451; calls by dose curve; further: potency means the concentration at half of the fitted maximal effect). As to conditions: CHO-K1 GR-EFC translocation, beta-gal luminescence, 2 h. In short, it runs like this: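 CHO-K1 cells expressing nuclear EA and GR-ED fragments of b-gal; compounds titrated up to 46 uM final, 2 h at 37 C. GR nuclear translocation read as complemented b-gal luminescence after 1 h RT detection.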
Assay [7] concerns the target Mitogen-activated protein kinase 10 (Mus musculus) (UniProt Q61831). Briefly: JNK3 AlphaScreen Assay (AID 530; active means well fitted curve in either direction with a large enough effect, not every such curve was filed as active;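 further: kinase came from lysate of stimulated human HepG2 cells; signal reports phosphorylation of biotinylated GST-cJun 1-79 at Ser73 with 10 µM ATP; on the % scale 0 is the no-effect control and ±100 the full control effect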). As to conditions: JNK3 lysate, c-Jun phosphorylation; series mostly up to 57.1 µM. In short, it runs like this: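 HepG2 lysate (IL-1b/TNFa pre-activated) + biotin-GST-cJun 1-79 + anti-pSer73 cJun; cpd titration, 15 min RT; ATP 10 uM start; Tris pH 7.6, MgCl2, DTT, vanadate; beads in EDTA buffer; AlphaScreen.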
(Alpha assays give light when donor and acceptor beads are brought close together.)

Assay [8] has as its target 3',5'-cyclic-AMP phosphodiesterase 4B (Homo sapiens) (UniProt Q07343). As to the kind of experiment: qHTS Assay for Inhibitors of PDE-IV (AID 607; active means well fitted activation curve with a large enough effect in the main read-out, with a control signal flat, not every such curve was filed as active; further: % of control where 0% means no effect). The settings on record: HEK293 ACTOne CNG channel cells, membrane potential fluorescence; series mostly up to 22.9 µM. Summed up: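 The readout is membrane depolarisation from a cAMP-sensing CNG channel, detected with a potential dye at ex 535/em 590. Cells were HEK293-derived (endogenous PDE-IV) at 1000 cells/well, titrated up to 22.9 uM final.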
For orientation: In qHTS, concentration-response curves come from the screen itself.

Assay [9] has as its target Cytochrome P450 3A4 (Homo sapiens) (UniProt P08684). As to the kind of experiment: qHTS Assay for Activators of Cytochrome P450 3A4 (AID 885). Further: nearly all actives have a fitted effect of over 65% in size. The settings on record: recombinant CYP3A4, Luciferin-PPXE luminescence, 60 min; series mostly up to 57.1 µM. Summed up: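 Activators are scored by enhanced luminescence from CYP3A4 conversion of luciferin-PPXE (25uM, equal to KM) to luciferin, after 60 min at RT with an NADPH-regenerating system.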

The target in assay [10] is Cytochrome P450 2D6 (Homo sapiens) (UniProt P10635). Briefly: qHTS Assay for Inhibitors and Substrates of Cytochrome P450 2D6 (AID 891). Further: potency means the concentration at half of the fitted maximal effect; nearly all actives have a fitted effect of over 60% in size. As to conditions: recombinant CYP2D6, luciferin-ME EGE luminescence; series mostly up to 57.1 µM. Summed up: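 Luminescent read-out of luciferin formed by 5 nM human CYP2D6 demethylating 30 uM Luciferin-ME EGE (Km level) over 60 min at room temperature after NADPH regeneration addition. Data normalized to full inhibition by 1.43 uM quinidine.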

Assay [11] deals with Dual specificity protein kinase CLK4 (Homo sapiens) (UniProt Q9HAZ1). Briefly: qHTS Assay for Inhibitors of CDC-like Kinase 4 (Kinase-Glo Assay) (AID 1770). Further: nearly all actives have a fitted effect of over 65% in size. Further: potency means the concentration at half of the fitted maximal effect. The settings on record: recombinant Clk4, Kinase-Glo ATP depletion luminescence; series mostly up to 66.7 µM. In short, it runs like this:
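Readout: Kinase-Glo luminescence from ATP left after a 4.5 h room-temperature reaction of 25 nM Clk4 with 100 uM RS peptide and 1 uM ATP (final). Buffer: 25 mM Tris pH 7.5, 10 mM MgCl2.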

Assay [12] shares this target. Briefly: qHTS Assay for Inhibitors of CDC-like Kinase 4 (ADP-Glo Assay) (AID 1771). Further: nearly all actives have a fitted effect of over 70% in size. Further: potency means the concentration at half of the fitted maximal effect. The settings on record: recombinant CLK4, ADP-Glo luminescence; series mostly up to 80 µM. Summed up:
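In this ADP-Glo format, 1 uM ATP and 100 uM RS peptide served as substrates for 25 nM Clk4 in Mg2+/EGTA/DTT/Triton buffer; reactions ran 1 hr at room temperature before luminescent ADP quantification.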

For assay [13] the target is unchanged. Briefly: qHTS Assay for Inhibitors of CDC-like Kinase 4 (ADP-FP Assay) (AID 1795). Further: nearly all actives have a fitted effect of over 60% in size. Further: potency means the concentration at half of the fitted maximal effect. The settings on record: Transcreener ADP fluorescence polarization; series mostly up to 50 µM. Summed up: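 FP readout: Orange Transcreener ADP2 tracer (4 nM) plus ADP antibody, read after 30 min at room temperature. Kinase step: 6.25 nM Clk4, 100 uM RS peptide, 1 uM ATP, pH 7.5, 1 h.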

Assay [14] is described as follows: Primary qHTS for small molecule stabilizers of the endoplasmic reticulum resident proteome: Secreted ER Calcium Modulated Protein (SERCaMP) assay (AID 1508630). Further: on the % scale 0 is the no-effect control and ±100 the full control effect. The settings on record: SH-SY5Y GLuc-SERCaMP (Gaussia luciferase released on ER calcium loss) secretion, thapsigargin, luminescence; series mostly up to 38.4 µM. Summed up:
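The SH-SY5Y reporter protocol was run at 3 concentrations up to 38.3 uM (primary) or 11 concentrations (follow-up): 16 h compound, 100 nM thapsigargin for 4 h, then extracellular luciferase luminescence.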

Assay [15] has as its target Cytochrome P450 3A4 (Homo sapiens) (UniProt P08684). Briefly: qHTS Assay for Inhibitors and Substrates of Cytochrome P450 3A4 (AID 884). Further: potency means the concentration at half of the fitted maximal effect; nearly all actives have a fitted effect of over 50% in size. As to conditions: recombinant CYP3A4, Luciferin-PPXE luminescence; series mostly up to 57.1 µM. In short, it runs like this: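 Luminescent readout of luciferin produced by CYP3A4 (20 nM) dealkylation of Luciferin-PPXE, 25 uM (its KM). NADPH-driven reaction ran 60 min at RT after 10 min compound preincubation; data scaled to 57 uM ketoconazole as 100% inhibition.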

The target in assay [16] is Ubiquitin carboxyl-terminal hydrolase 1 (Homo sapiens) (UniProt O94782). As to the kind of experiment: Inhibitors of USP1/UAF1: Pilot qHTS (AID 504865). Further: nearly all actives have a fitted effect of over 35% in size. Further: potency means the concentration at half of the fitted maximal effect. The settings on record: purified USP1/UAF1, Ub-rhodamine cleavage fluorescence; series mostly up to 54.9 µM. In short, it runs like this: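 1nM USP1/UAF1 + cpd, 15 min RT; start w/ Ub-Rho 150nM final; kinetic FL 480/540 nm, 6 reads q60 s. Buffer 50mM HEPES pH 7.8, 0.5mM EDTA, 1mM TCEP, 0.01% Tween-20, 0.1 mg/ml BSA.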

The target in assay [17] is Lysosomal acid glucosylceramidase (Homo sapiens) (UniProt P04062). Briefly: Glucocerebrosidase-p2 (AID 348; in the data active means potency below about 10 µM; further: potency means the concentration at half of the fitted maximal effect). The settings on record: purified GBA, blue fluorogenic substrate, 40 min. In short, it runs like this: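 Normal human glucocerebrosidase (0.2 nM) with blue fluorogenic substrate (80 uM final) in citrate/phosphate pH 5.9 with 10mM sodium taurocholate, 0.01% tween-20; 40 min RT, NaOH/glycine stop; fluorescence Ex 365/Em 440; AC50 from a titration from 0.6 nM upwards.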

For assay [18], the target named is Cytochrome P450 2C19 (Homo sapiens) (UniProt P33261). Briefly: qHTS Assay for Inhibitors and Substrates of Cytochrome P450 2C19 (AID 899). Further: potency means the concentration at half of the fitted maximal effect; nearly all actives have a fitted effect of over 60% in size. The settings on record: recombinant CYP2C19, luciferin-H EGE luminescence; series mostly up to 57.1 µM. In short, it runs like this:
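Luminescent read-out of luciferin formed from Luciferin-H EGE (10uM, equal to KM). Enzyme 5nM in 50mM KPO4; compound added, 10 min at 37C, then NADPH regenerating system for 60 min at 37C. Full inhibition defined by 57uM ketoconazole.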

A short description of assay [19]: qHTS Assay for Identification of Small Molecule Agonists for Hypoxia Response Element Signaling Pathway (AID 914; active means well fitted activation curve with a large enough effect in the signal ratio, with a control signal flat, not every such curve was filed as active; the % refers to the signal ratio; further: % of control where 0% means no effect). The settings on record: ME-180 (cervical carcinoma) HRE-bla reporter, beta-lactamase ratio, CoCl2, 17 h; activation: active compounds read high. Summed up:
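Positive modulation of EC50 CoCl2-induced hypoxia response element signaling is measured in ME-180 cells with a beta-lactamase reporter. Compounds are titrated, incubation runs 17 hours, and %Activity derives from the blue/green ratio.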

Chain of Cytochrome P450 3A4 (Homo sapiens) (P08684 whole entry, looked up): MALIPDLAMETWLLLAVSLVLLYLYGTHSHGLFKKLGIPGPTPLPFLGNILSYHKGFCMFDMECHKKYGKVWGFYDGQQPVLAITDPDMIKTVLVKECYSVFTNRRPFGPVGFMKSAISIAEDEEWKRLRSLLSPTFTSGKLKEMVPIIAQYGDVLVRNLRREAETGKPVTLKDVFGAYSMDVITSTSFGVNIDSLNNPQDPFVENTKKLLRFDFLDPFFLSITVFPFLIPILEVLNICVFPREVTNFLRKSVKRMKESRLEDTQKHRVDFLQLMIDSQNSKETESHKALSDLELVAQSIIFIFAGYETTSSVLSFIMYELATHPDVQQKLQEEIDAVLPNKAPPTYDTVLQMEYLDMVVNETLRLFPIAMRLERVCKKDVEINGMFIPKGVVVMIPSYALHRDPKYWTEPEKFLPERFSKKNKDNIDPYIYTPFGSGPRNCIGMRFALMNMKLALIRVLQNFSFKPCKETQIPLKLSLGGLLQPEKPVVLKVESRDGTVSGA
Chain of Dual specificity protein kinase CLK4 (Homo sapiens) (Q9HAZ1 whole entry, looked up): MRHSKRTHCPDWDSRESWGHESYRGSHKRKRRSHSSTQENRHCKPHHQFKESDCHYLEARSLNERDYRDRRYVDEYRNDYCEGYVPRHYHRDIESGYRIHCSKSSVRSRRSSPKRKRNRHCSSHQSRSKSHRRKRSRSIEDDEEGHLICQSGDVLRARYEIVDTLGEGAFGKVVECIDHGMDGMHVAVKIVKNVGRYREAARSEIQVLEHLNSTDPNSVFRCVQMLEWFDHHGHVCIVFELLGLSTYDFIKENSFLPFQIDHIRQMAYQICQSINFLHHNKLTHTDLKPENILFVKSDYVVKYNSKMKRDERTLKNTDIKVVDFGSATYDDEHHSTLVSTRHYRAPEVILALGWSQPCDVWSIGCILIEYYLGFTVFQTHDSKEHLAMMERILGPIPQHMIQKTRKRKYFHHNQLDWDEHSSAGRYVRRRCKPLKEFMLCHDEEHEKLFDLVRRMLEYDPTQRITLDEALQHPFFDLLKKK
Chain of Ubiquitin carboxyl-terminal hydrolase 1 (Homo sapiens) (O94782 whole entry, looked up): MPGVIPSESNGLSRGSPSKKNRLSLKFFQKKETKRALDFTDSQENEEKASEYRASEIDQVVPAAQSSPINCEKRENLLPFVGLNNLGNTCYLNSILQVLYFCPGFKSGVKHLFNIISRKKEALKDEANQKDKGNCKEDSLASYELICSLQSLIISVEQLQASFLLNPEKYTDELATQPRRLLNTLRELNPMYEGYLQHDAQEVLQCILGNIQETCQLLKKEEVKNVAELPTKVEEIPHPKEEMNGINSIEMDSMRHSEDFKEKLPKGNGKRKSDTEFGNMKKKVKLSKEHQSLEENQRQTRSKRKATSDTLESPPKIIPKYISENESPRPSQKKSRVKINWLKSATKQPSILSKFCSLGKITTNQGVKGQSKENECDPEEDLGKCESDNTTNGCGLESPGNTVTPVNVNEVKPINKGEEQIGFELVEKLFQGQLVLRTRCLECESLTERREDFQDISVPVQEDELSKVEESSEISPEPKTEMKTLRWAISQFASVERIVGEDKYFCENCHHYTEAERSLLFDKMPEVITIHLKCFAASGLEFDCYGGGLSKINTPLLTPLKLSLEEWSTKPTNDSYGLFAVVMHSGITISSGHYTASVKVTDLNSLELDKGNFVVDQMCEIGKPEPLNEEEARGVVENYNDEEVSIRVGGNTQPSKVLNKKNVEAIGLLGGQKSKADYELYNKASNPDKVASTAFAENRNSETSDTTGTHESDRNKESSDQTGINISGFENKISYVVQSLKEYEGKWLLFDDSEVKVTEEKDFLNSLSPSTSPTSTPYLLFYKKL
Chain of Lysosomal acid glucosylceramidase (Homo sapiens) (P04062 whole entry, looked up): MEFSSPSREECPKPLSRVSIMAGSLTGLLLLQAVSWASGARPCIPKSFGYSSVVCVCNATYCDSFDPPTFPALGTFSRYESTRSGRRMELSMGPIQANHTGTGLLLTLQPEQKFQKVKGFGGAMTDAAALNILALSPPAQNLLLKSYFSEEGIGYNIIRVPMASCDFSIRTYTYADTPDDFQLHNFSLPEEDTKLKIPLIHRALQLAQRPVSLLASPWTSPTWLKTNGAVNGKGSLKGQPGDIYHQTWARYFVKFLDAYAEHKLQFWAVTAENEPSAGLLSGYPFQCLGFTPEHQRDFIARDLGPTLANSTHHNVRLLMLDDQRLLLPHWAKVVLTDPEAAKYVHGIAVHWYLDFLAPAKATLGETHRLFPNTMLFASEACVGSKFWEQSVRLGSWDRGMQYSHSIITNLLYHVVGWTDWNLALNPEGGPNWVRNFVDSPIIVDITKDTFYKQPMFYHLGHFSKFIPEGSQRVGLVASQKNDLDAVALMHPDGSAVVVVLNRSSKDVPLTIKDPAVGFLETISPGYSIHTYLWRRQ
Chain of 3',5'-cyclic-AMP phosphodiesterase 4B (Homo sapiens) (Q07343 whole entry, looked up): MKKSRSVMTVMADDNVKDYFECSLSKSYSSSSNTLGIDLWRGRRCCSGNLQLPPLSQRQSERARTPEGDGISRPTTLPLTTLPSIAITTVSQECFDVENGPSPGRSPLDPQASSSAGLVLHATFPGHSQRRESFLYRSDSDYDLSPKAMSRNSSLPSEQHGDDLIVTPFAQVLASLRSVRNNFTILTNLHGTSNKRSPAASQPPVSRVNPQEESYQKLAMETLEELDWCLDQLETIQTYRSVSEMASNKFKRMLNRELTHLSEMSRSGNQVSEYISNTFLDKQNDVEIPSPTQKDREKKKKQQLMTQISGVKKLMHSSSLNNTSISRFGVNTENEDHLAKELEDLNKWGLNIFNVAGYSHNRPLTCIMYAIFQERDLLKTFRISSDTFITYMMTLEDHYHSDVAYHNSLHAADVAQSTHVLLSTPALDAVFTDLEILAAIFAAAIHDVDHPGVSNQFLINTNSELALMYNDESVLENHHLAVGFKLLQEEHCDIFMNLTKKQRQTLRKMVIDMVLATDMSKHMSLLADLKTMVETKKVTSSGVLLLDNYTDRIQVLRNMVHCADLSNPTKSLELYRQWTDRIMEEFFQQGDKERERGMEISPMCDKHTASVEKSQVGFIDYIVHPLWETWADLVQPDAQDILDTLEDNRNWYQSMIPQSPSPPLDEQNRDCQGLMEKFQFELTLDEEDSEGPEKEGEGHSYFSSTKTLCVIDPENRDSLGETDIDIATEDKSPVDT
Chain of Cytochrome P450 1A2 (Homo sapiens) (P05177 whole entry, looked up): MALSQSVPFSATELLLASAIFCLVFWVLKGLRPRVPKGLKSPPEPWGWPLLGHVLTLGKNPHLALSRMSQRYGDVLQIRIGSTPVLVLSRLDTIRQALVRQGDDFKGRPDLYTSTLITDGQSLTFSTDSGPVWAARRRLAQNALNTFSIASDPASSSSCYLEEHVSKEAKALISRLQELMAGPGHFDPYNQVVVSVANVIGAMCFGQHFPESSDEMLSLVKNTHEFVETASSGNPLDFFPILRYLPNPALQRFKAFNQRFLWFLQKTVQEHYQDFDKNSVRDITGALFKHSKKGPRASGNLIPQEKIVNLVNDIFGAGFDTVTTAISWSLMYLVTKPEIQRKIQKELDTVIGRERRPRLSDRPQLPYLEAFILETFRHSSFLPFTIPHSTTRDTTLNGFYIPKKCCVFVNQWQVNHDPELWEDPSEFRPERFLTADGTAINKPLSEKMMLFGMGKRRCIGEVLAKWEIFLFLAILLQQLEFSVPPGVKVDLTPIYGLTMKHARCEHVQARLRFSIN
Chain of Glucocorticoid receptor (Homo sapiens) (P04150 whole entry, looked up, the tested form may be a part): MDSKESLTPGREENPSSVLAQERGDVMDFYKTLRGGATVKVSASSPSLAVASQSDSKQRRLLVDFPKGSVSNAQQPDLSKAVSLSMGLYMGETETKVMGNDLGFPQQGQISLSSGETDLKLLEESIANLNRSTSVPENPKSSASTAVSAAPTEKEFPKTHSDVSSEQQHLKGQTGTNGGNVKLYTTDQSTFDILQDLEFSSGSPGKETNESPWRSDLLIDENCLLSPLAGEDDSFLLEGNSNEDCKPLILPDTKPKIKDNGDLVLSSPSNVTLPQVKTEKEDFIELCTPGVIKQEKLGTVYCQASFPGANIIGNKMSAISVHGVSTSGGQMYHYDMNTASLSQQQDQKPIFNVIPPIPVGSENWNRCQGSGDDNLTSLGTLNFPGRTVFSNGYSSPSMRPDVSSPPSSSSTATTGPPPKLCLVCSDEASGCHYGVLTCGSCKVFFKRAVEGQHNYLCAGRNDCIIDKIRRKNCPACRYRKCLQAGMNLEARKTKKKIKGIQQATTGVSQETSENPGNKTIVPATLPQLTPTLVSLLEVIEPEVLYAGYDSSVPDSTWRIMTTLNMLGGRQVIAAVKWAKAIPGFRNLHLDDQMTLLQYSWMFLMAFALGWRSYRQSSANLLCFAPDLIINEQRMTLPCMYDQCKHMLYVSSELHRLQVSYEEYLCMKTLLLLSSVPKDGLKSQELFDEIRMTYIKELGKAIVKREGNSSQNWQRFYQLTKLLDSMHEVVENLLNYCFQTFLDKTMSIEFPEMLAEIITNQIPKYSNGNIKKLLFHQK
Chain of Cytochrome P450 2D6 (Homo sapiens) (P10635 whole entry, looked up): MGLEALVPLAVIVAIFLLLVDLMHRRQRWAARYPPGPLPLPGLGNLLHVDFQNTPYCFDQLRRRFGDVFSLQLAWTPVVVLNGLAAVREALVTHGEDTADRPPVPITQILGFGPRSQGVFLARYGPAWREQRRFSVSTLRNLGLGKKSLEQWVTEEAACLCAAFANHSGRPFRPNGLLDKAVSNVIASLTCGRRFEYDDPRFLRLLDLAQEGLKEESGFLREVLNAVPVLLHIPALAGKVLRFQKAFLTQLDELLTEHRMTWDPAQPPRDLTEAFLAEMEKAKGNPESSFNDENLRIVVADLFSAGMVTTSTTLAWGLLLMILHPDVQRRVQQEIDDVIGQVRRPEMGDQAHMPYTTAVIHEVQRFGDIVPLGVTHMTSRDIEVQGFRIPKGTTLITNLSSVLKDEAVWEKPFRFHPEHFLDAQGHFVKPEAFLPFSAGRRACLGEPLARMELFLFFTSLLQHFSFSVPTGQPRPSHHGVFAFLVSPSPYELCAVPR

Take `COc1ccccc1CNc1ccnc(-c2ccccc2OC)n1`: the activity change, negative = inhibition was -0.503% in assay [1] and -0.0586% in assay [3]. The Potency in [2] is 3.98 µM (active); in [5], above 46 µM; in [6] it was above 46 µM; in assay [10], 1.58 µM (active). Further, the activity, negative = inhibition in assay [4] is 9.83%. Further, the Potency entry in assay [7], in [8], in assay [9], in assay [11], in [12] and in assay [13] was “inactive” each time. Further, the result in [14] was inactive.
For `COc1ccc2[nH]cc(CCNc3ncncc3-c3cccc(NS(C)(=O)=O)c3)c2c1`, the activity change, negative = inhibition in assay [1] is -19.1%; in assay [3], 15.3%. Also, the Potency in [2] is 12.6 µM (active); in [5] it was above 46 µM; in [6], above 46 µM; in assay [15] it was 0.398 µM (active); in assay [10], 3.16 µM (active); in [11], 25.1 µM (active). Moreover, the Potency in [12] was 35.5 µM (active); in assay [13], 10 µM (active). Further, in assay [4], the activity, negative = inhibition is -18.7%. The Potency entry in assay [7], in assay [8], in assay [9] and in [16] was “inactive” in each case. Further, in assay [14], the outcome was inactive.
On to `Cc1cccc(CNc2ccnc(-c3cccc(C#N)c3)n2)c1`, for which the Potency in assay [17] was above 11.4 µM; in [2] it was 0.398 µM (active); in assay [5], above 46 µM; in assay [6] it was above 46 µM; in assay [15], 1.26 µM (active); in assay [18] it was 2.51 µM (active). The values for the Potency in assay [11], in [12] and in assay [13] were 11.2 µM (active), 7.94 µM (active) and 11.2 µM (active), respectively. Moreover, the Potency entry in [8], in [9] and in [16] was “inactive” in each case. In addition, the result in assay [14] was inactive.
Regarding `O=c1c(-c2ccc(Cl)cc2)nc2cnc(N3CCNCC3)nc2n1-c1ccccc1`, the Potency was above 11.4 µM in assay [17], above 9.22 µM in assay [5] and above 46 µM in assay [6]. Besides, the activity change, negative = inhibition in assay [3] was 153% [activator] (active). Besides, the Potency entry in [8], in assay [9], in [11], in assay [12], in assay [13] and in [16] was “inactive” each time. For the same compound, in [14], the outcome was inactive.
Consider `Cc1cccc(CNc2ccnc(-c3ccccc3C(F)(F)F)n2)c1`, for which the values for the activity change, negative = inhibition in assay [1] and in assay [3] were -10.1% and 1.23%, respectively. The Potency in [2] is 6.31 µM (active); in [5], above 46 µM; in assay [6] it was above 46 µM; in assay [16], 3.98 µM (active). The activity, negative = inhibition in assay [4] was 5.48%. In addition, the Potency entry in assay [7], in [9], in assay [11], in assay [12] and in [13] was “inactive” in each case. For the same compound, the activation in [19] was -2.48%. Besides, the result in [14] was inactive.
`O=c1c(-c2cc(F)cc(F)c2)nc2cnc(N3CCNCC3)nc2n1Cc1ccc(F)cc1`: the Potency in assay [17] was above 11.4 µM; in [5] it was above 9.22 µM; in assay [6], above 46 µM. Besides, the Potency entry in [7], in assay [8], in assay [11], in [12] and in assay [13] was “inactive” each time. The outcome in [14] was inactive.
As to `CN1CCN(c2ncc3nc(-c4cn(C)c5ccccc45)c(=O)n(-c4ccccc4)c3n2)CC1`, the results for the activity change, negative = inhibition in assay [1] and in assay [3] were 2.43% and 20%, respectively. Also, the results for the Potency in assay [2], in assay [5] and in assay [6] were 15.8 µM (active), above 9.22 µM and above 46 µM, respectively. Further, the activity, negative = inhibition in [4] is 4.99%. For the same compound, the Potency entry in [7], in assay [8], in [9], in assay [11], in [12] and in [13] was “inactive” each time. In addition, the outcome in [14] was inactive.
